Where a name gives a salt, the structure may show the parent alone.
Each molecule was assayed on Danio rerio larvae Tg(actc1b:ZsGreen-LC3), 3 dpf (assay: LC3 puncta relative area vs vehicle, without NH4Cl (log2 fold change); higher = more autophagosomes). Conditions: 10 µM; treatment time 16 h; NH4Cl: none.
Experimental: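 Transgenic Tg(actc1b:ZsGreen-map1lc3) zebrafish larvae (2 dpf) were treated for 16 h with Tocris library compounds at 10 µM (n = 12 larvae per compound). Skeletal-muscle LC3 puncta area relative to body area was measured by high-content confocal imaging before and after 4 h of 100 mM NH4Cl (autophagic flux), normalised to vehicle (DMSO), and reported as log2 fold change.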

Row | SMILES | LC3 puncta (log2)
1 | CC(=O)N1CC[N+](C)(C)CC1 [4-Acetyl-1,1-dimethylpiperazinium iodide] | -0.21
2 | C(=C\c1ccccc1)/CN1CCN(CCOC(c2ccccc2)c2ccccc2)CC1 | 0.421
3 | COC(=O)[C@@H](N)CCCNC(=N)N[N+](=O)[O-] [L-NAME hydrochloride] | -0.0167
4 | CC(CN)CC(=O)O (configuration not stated) [3-Methyl-GABA] | 0.26
5 | NC(C(=O)O)c1nn[nH]n1 (racemic) [(RS)-(Tetrazol-5-yl)glycine] | 0.24
6 | CN1[C@@H]2CC[C@H]1C[C@@H](OC(=O)c1cc(Cl)cc(Cl)c1)C2 | 0.263
7 | Cn1cnc(CCN)c1 [N?-Methylhistamine dihydrochloride] | 0.287
8 | c1ccc2nc(N3CCNCC3)ccc2c1 [Quipazine dimaleate] | 0.115
9 | c1ccc2c(c1)OCC(C1=NCCN1)O2 (configuration not stated) [Idazoxan hydrochloride] | 0.411
10 | O=C1NCN(c2ccccc2)C12CCN(CC1COc3ccccc3O1)CC2 (configuration not stated) [Spiroxatrine] | 0.423
11 | S=C(NC1CCCCC1)N1CCC(c2cnc[nH]2)CC1 [Thioperamide] | 0.0474
12 | CCC(Oc1ccc(Cl)cc1)C(=O)OC1C[C@H]2CC[C@@H](C1)N2C (some centres not stated) [SM-21 maleate] | 0.226
13 | c1ccc(CCCCN2CCC(c3ccccc3)CC2)cc1 [4-PPBP maleate] | 0.0152
14 | Oc1ccc2c3c1O[C@H]1c4[nH]c5ccccc5c4C[C@@]4(O)[C@@H](C2)N(CC2CC2)CC[C@]314 [Naltrindole hydrochloride] | 0.245
15 | N[C@@H](Cn1oc(=O)[nH]c1=O)C(=O)O [L-Quisqualic acid] | 0.387
16 | CC(N)Cc1cnc[nH]1 (configuration not stated) | 0.372
17 | CCCCCCC[n+]1ccc(-c2cc[n+](CCCCCCC)cc2)cc1 [DHBP dibromide] | 0.00945
18 | C=CCN1C[C@H](C)N([C@H](c2ccc(C(=O)N(CC)CC)cc2)c2cccc(OC)c2)C[C@H]1C | 0.784
19 | CC[N+](CC)(CCCNC1=CC(=O)C(NCCC[N+](CC)(CC)Cc2ccccc2)=CC1=O)Cc1ccccc1 [Benzoquinonium dibromide] | -0.144
20 | c1ccc(CC(c2ccccc2)N2CCCCC2)cc1 (configuration not stated) [(?)-1-(1,2-Diphenylethyl)piperidine maleate] | 0.167
21 | COc1ccc(CNC(=O)/C=C/c2ccc3[nH]cc(CCN(C)C)c3c2)cc1 | -0.124
22 | O=C1CCCN1CC#CCN1CCCC1 [Oxotremorine sesquifumarate] | -0.285
23 | N=C(N)NN [Aminoguanidine hydrochloride] | 0.471
24 | Cc1nc(N)sc1CCN [Amthamine dihydrobromide] | 0.0368
25 | COc1ccc(C(=O)N2CCCC2=O)cc1 [Aniracetam] | 0.228
26 | Cc1onc(O)c1CC(N)C(=O)O (racemic) | -0.391
27 | CCCN(C/C=C/I)C1CCc2ccc(O)cc2C1 (configuration not stated) [7-Hydroxy-PIPAT maleate] | -0.263
